Measurements: PubChem BioAssay (EPA / NIEHS)
Records with an inconclusive call do not appear. Active and inactive are the calls of the source. How the source made its calls, unless noted: active means hit-call score of the fitted dose curve at least 0.9, where 1 is the maximum; inactive means score below 0.9.

Legend:
[1] = molecular target: Glucocorticoid receptor (Homo sapiens) (UniProt P04150); assay: ATG_GR_TRANS: Attagene TRANS-FACTORIAL HepG2 Assay for human Glucocorticoid Receptor (GR) (AID 2282978; active means hit-call score of the fitted dose curve at least 0.9, where 1 is the maximum;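 further: activators score as hits since higher reporter transcript over DMSO is fitted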); conditions: HepG2 Attagene TRANS GR reporter, mRNA transcription
Glucocorticoid receptor (Homo sapiens), sequence (P04150 whole entry, looked up, the tested form may be a part): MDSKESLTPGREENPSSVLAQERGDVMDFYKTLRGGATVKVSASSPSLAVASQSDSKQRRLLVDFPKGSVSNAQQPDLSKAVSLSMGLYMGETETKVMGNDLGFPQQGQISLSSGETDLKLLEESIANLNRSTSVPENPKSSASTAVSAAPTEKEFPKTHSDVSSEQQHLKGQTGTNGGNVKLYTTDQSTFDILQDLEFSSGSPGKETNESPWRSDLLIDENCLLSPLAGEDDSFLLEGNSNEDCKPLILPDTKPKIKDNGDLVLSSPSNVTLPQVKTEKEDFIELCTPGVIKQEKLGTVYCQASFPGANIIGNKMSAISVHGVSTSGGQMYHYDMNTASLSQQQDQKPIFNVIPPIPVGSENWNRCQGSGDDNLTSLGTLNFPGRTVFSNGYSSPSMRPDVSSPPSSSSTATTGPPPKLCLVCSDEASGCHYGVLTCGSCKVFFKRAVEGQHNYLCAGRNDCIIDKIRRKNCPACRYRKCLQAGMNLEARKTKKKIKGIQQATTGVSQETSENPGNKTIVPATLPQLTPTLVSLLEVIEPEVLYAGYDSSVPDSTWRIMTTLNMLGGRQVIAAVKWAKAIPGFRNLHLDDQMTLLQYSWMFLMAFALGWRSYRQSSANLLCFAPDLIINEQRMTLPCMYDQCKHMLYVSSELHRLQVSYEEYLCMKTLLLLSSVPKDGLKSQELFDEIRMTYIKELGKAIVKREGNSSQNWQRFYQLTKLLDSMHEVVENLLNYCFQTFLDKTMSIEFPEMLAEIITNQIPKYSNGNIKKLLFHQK
Method in brief: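 Exogenous NR-GAL4 fusion activity was assessed through induced GAL4-UAS reporter transcripts in transfected human HepG2 cells, quantified after 24 h by RT-PCR and fluorescent capillary electrophoresis with DMSO as baseline.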

[2] = molecular target: Oxysterols receptor LXR-beta (Homo sapiens) (UniProt P55055); assay: ATG_LXRb_TRANS: Attagene TRANS-FACTORIAL HepG2 Assay for human Liver X Receptor beta (LXRb) (AID 2282981; active means hit-call score of the fitted dose curve at least 0.9, where 1 is the maximum); conditions: HepG2 Attagene TRANS GAL4-LXRb reporter, mRNA
Oxysterols receptor LXR-beta (Homo sapiens), sequence (P55055 whole entry, looked up, the tested form may be a part): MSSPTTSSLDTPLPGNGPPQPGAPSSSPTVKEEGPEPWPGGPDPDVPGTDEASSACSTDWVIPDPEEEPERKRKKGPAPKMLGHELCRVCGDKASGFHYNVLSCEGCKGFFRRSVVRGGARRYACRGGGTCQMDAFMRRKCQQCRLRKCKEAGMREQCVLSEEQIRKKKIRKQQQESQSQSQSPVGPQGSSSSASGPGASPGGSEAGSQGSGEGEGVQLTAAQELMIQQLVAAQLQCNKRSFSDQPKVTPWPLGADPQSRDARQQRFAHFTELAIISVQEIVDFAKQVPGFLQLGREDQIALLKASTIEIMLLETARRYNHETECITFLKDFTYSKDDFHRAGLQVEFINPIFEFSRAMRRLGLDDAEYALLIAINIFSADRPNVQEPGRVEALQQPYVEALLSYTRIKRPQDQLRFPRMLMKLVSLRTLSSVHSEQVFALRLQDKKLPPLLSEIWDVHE
Method in brief: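 HepG2 cells transiently transfected with multiple reporter transcription units carrying chimeric NR-Gal4 proteins acting on GAL4-UAS reporters; compound exposure 24 h. Reporter mRNA quantified by RT-PCR, 6-FAM labelling, HpaI digestion and capillary electrophoresis; gain of signal versus DMSO.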

[3] = molecular target: Hepatocyte nuclear factor 4-alpha (Homo sapiens) (UniProt P41235); assay: ATG_HNF4a_TRANS: Attagene TRANS-FACTORIAL HepG2 Assay for human Hepatocyte Nuclear Factor 4 alpha (HNF4a) (AID 2282982; active means hit-call score of the fitted dose curve at least 0.9, where 1 is the maximum); conditions: HepG2 HNF4a transactivation reporter, mRNA readout
Hepatocyte nuclear factor 4-alpha (Homo sapiens), sequence (P41235 whole entry, looked up, the tested form may be a part): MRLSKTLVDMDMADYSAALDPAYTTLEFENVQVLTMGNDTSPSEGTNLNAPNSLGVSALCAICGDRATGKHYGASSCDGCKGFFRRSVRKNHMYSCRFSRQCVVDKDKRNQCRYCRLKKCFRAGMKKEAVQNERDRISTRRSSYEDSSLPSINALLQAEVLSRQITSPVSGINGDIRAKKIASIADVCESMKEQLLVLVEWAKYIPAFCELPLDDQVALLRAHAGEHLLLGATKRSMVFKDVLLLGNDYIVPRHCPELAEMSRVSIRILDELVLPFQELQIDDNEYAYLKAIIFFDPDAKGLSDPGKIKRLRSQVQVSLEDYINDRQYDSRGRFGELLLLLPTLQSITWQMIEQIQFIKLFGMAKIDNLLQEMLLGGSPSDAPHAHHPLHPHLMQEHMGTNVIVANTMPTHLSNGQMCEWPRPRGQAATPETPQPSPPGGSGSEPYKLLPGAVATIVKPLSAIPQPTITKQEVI
Method in brief: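 HepG2 cells transiently transfected with multiplexed GAL4-UAS reporter units responsive to chimeric NR-GAL4 proteins; compound exposure 24 h. Reporter mRNA quantified by RT-PCR, 6-FAM labelling, HpaI digestion and capillary electrophoresis; gain of signal versus DMSO baseline.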

[4] = ATG_M_06_TRANS: Attagene TRANS-FACTORIAL HepG2 Assay for M06 Transcription Factor (Internal Marker) (AID 2282983; active means hit-call score of the fitted dose curve at least 0.9, where 1 is the maximum;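 further: reporter transcript level by RT-PCR then capillary electrophoresis fluorescence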); conditions: HepG2 Attagene TRANS M06 internal marker reporter
Method in brief: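 HepG2 cells transiently transfected with GAL4-UAS multiple reporter units, dosed 24 h. Reporter RNA reverse-transcribed, PCR-amplified, 6-FAM-labeled, HpaI-digested and quantified by capillary electrophoresis; this internal-marker signal fitted upward relative to DMSO.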

[5] = ATG_M_32_TRANS: Attagene TRANS-FACTORIAL HepG2 Assay for M32 Transcription Factor (Internal Marker) (AID 2282984; active means hit-call score of the fitted dose curve at least 0.9, where 1 is the maximum;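 further: transcript level of a background control reporter unit measured by RT-PCR and capillary electrophoresis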); conditions: HepG2 Attagene TRANS M32 internal marker reporter
Method in brief: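 HepG2 cells transiently transfected with multiple GAL4-UAS reporter transcription units, dosed for 24 hours; reporter mRNA quantified by RT-PCR, 6-FAM primer extension, HpaI digestion and capillary electrophoresis. Gain-of-signal fitted versus DMSO baseline; internal background-control marker.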

[6] = molecular target: Nuclear receptor subfamily 4 group A member 2 (Homo sapiens) (UniProt P43354); assay: ATG_NURR1_TRANS: Attagene TRANS-FACTORIAL HepG2 Assay for human Nuclear Receptor Related Protein 1 (NURR1) (AID 2282985; active means hit-call score of the fitted dose curve at least 0.9, where 1 is the maximum); conditions: HepG2 Attagene TRANS reporter, mRNA readout
Nuclear receptor subfamily 4 group A member 2 (Homo sapiens), sequence (P43354 whole entry, looked up, the tested form may be a part): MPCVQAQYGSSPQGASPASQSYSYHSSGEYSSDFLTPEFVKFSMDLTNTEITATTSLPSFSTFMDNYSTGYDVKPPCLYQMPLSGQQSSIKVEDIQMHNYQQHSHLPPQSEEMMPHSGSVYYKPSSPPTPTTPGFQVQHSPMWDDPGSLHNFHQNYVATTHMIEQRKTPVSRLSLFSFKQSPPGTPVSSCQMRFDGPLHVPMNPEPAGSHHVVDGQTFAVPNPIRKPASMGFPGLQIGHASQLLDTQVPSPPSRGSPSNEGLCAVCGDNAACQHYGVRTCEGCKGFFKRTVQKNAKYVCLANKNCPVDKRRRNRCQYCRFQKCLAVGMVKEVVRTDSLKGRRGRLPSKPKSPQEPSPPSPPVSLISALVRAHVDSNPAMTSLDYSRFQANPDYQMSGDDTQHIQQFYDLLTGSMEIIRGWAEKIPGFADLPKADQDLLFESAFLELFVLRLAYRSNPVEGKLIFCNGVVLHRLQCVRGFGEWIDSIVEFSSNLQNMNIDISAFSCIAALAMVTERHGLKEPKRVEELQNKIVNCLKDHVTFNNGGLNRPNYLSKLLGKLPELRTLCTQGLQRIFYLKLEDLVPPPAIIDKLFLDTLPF
Method in brief: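 HepG2 cells transiently transfected with GAL4-UAS reporter units and chimeric NR-Gal4 constructs; chemical exposure 24 h. Reporter mRNA quantified by RT-PCR, fluorescent labelling and capillary electrophoresis; gain of signal fitted relative to DMSO baseline.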

[7] = molecular target: Transcriptional activator Myb (Homo sapiens) (UniProt P10242); assay: ATG_Myb_CIS: Attagene CIS-FACTORIAL HepG2 Assay for human Myeloblastosis (Myb) Proto-Oncogene Transcription Factor (AID 2282986); conditions: HepG2 Attagene CIS-FACTORIAL Myb reporter transcription; actives raise or lower the signal
Transcriptional activator Myb (Homo sapiens), sequence (P10242 whole entry, looked up): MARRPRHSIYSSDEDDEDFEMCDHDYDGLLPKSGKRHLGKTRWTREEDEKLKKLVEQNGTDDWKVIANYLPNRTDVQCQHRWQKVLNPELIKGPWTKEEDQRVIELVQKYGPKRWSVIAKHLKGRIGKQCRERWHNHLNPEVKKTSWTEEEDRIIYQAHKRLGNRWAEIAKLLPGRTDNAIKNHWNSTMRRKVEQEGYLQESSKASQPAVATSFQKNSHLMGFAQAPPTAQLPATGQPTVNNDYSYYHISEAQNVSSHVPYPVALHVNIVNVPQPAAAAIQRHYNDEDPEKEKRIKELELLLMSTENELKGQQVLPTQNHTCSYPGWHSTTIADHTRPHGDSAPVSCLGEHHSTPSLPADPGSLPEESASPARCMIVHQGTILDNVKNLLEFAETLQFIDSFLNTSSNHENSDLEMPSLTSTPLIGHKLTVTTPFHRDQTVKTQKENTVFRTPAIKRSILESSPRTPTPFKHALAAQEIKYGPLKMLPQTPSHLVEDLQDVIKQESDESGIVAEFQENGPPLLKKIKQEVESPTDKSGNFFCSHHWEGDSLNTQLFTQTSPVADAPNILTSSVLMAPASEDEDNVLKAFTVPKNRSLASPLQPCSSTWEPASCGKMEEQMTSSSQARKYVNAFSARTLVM
Method in brief: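 In this HepG2 transient-transfection format, cis-regulated reporter mRNA is quantified 24 h post-dosing by RT-PCR with capillary electrophoresis, fitted bidirectionally to DMSO baseline.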

[8] = molecular target: Nuclear respiratory factor 1 (Homo sapiens) (UniProt Q16656); assay: ATG_NRF1_CIS: Attagene CIS-FACTORIAL HepG2 Assay for human Nuclear Respiratory Factor 1 (NRF1) Orphan Gene (AID 2282987); conditions: HepG2 NRF1 cis-element reporter, Attagene multiplex; actives raise or lower the signal
Nuclear respiratory factor 1 (Homo sapiens), sequence (Q16656 whole entry, looked up): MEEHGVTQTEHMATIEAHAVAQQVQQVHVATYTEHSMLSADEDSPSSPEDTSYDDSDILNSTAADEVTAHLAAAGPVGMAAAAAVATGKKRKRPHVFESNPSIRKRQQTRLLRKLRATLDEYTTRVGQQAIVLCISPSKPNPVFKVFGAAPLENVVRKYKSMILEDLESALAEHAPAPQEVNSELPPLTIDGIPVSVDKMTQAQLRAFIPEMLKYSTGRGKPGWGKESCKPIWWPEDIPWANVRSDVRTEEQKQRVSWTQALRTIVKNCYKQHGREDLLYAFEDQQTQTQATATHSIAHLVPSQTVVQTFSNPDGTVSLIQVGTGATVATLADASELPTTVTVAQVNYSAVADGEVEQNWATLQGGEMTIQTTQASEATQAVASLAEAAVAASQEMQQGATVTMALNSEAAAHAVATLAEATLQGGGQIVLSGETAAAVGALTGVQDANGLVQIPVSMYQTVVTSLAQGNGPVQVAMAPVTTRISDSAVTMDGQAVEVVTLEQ
Method in brief: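 Using DMSO as baseline, gain- or loss-of-signal was fitted for reporter mRNA levels in HepG2 cells transiently transfected with cis-regulated reporter units. Samples were taken 24 h after dosing and read by RT-PCR with capillary electrophoresis.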

[9] = molecular target: Myc proto-oncogene protein (Homo sapiens) (UniProt P01106); assay: ATG_Myc_CIS: Attagene CIS-FACTORIAL HepG2 Assay for human Myelocytomatosis (Myc) Proto-Oncogene Transcription Factor (AID 2282990); conditions: HepG2, Attagene cis-reporter transcription factor activity; actives raise or lower the signal
Myc proto-oncogene protein (Homo sapiens), sequence (P01106 whole entry, looked up): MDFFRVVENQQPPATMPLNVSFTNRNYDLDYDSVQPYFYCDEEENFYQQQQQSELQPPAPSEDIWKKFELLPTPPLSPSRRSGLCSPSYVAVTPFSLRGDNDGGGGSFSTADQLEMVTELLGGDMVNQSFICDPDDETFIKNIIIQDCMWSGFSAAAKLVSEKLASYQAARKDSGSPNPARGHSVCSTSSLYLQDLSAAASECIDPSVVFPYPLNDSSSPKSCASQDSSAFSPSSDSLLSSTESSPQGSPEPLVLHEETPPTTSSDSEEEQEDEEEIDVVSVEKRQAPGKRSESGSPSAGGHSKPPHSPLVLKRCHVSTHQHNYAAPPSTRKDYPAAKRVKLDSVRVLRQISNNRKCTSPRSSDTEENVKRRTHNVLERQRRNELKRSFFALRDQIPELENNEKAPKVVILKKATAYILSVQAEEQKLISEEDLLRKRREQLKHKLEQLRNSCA
Method in brief: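 DMSO-normalised, bidirectionally fitted reporter mRNA signal. HepG2 cells transfected with cis reporter constructs, treated 24 h; transcripts detected by RT-PCR, 6-FAM primer extension and CE.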

[10] = ATG_NF_kB_CIS: Attagene CIS-FACTORIAL HepG2 Assay for human Nuclear Factor Kappa B (NF-kB) (AID 2282991); conditions: HepG2 Attagene cis-factorial NF-kB reporter mRNA; actives raise or lower the signal
Method in brief: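 Endpoint from a 52-component multiplexed HepG2 reporter panel: cis-regulated transcription units transiently transfected, 24 h dosing, reporter mRNA quantified by RT-PCR and capillary electrophoresis, scored as increase or decrease against DMSO.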

[11] = ATG_NRF2_ARE_CIS: Attagene CIS-FACTORIAL HepG2 Assay for human Nuclear Factor Erythroid 2 Related Factor 2 (NFR2) response to Antioxidant Response Elements (ARE) (AID 2282992); conditions: HepG2 Attagene ARE/NRF2 reporter, transcription factor activity; actives raise or lower the signal;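 on AC50: reporter mRNA level measured by RT-PCR and capillary electrophoresis fluorescence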
Method in brief: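 Multiplexed reporter mRNA profiling in HepG2 after a 24 h chemical exposure. Curves fitted in both directions relative to DMSO negative control.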

[12] = ATG_Oct_MLP_CIS: Attagene CIS-FACTORIAL HepG2 Assay for human Octamer-Binding Transcription Factor (Oct) (AID 2282993); conditions: HepG2 Attagene cis-factorial Oct reporter, mRNA; actives raise or lower the signal
Method in brief: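 Multiplexed cis-reporter assay in human liver HepG2 cells, 24 h incubation. Reporter RNA amplified and labelled, then resolved by capillary electrophoresis; DMSO serves as negative control and baseline.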

[13] = molecular target: Cellular tumor antigen p53 (Homo sapiens) (UniProt P04637); assay: ATG_p53_CIS: Attagene CIS-FACTORIAL HepG2 Assay for human p53 Transcription Factor (AID 2282994); conditions: HepG2 p53 cis-element reporter, Attagene mRNA; actives raise or lower the signal
Cellular tumor antigen p53 (Homo sapiens), sequence (P04637 whole entry, looked up): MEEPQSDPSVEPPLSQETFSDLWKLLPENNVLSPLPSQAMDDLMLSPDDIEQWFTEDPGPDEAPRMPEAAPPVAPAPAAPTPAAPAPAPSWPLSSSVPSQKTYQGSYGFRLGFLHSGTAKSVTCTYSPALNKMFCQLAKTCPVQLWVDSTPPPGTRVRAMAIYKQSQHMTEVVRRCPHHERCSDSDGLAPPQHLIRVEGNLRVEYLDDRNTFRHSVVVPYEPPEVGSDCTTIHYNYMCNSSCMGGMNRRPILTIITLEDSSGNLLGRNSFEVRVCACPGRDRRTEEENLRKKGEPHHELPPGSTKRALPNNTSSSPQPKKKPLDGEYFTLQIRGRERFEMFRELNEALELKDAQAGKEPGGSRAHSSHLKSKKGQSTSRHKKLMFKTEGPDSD
Method in brief: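 Multiplexed reporter mRNA assay in human HepG2 liver cells; cis-regulated units report endogenous factor activity. Values come from bidirectional curve fitting against DMSO negative control after 24 h treatment.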

[14] = ATG_NFI_CIS: Attagene CIS-FACTORIAL HepG2 Assay for human Nuclear Factor I (NFI) (AID 2282989); conditions: HepG2 cis-regulatory reporter, NFI response element transcription; actives raise or lower the signal
Method in brief: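 HepG2, transient MRTU, 24 h exposure; RNA→cDNA→PCR→FAM label→HpaI→CE fluorescence. Bidirectional fit, DMSO = baseline.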

[15] = molecular target: Oxysterols receptor LXR-alpha (Homo sapiens) (UniProt Q13133); assay: ATG_LXRa_TRANS: Attagene TRANS-FACTORIAL HepG2 Assay for human Liver X Receptor alpha (LXRa) (AID 2282980; active means hit-call score of the fitted dose curve at least 0.9, where 1 is the maximum); conditions: HepG2 Attagene TRANS reporter, LXRa transactivation
Oxysterols receptor LXR-alpha (Homo sapiens), sequence (Q13133 whole entry, looked up, the tested form may be a part): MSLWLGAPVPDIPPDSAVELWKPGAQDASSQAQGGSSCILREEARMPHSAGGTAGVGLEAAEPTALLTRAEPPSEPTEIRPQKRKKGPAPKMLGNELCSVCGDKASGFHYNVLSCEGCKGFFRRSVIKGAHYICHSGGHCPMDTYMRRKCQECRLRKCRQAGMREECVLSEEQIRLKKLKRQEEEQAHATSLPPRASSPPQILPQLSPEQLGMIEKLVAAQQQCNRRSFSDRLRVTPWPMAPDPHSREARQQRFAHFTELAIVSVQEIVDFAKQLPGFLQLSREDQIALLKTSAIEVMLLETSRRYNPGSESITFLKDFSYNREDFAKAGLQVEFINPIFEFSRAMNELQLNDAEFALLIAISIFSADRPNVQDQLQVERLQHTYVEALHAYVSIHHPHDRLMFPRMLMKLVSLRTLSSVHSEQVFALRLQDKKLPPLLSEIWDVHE
Method in brief: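 HepG2 cells transiently transfected with GAL4-UAS reporter units for chimeric NR-Gal4 proteins, exposed to chemicals for 24 h. Reporter mRNA quantified by RT-PCR and capillary electrophoresis; gain of signal fitted relative to DMSO.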

Measured: AC50

O=C(Oc1ccccc1)c1ccc2ccccc2c1O
active: [10] 100 µM | [11] 18.3 µM | [12] 49 µM
not listed: [14] | [15]
inactive: all other assays above

COC(=O)/C=C\C(=O)O
active: [11] 43.3 µM
not listed: [5] | [6] | [12] | [15]
inactive: all other assays above

CCC(CO)CO
not listed: [4] | [15]
inactive: all other assays above

C[Si](C)O[Si](C)(C)O[Si](C)(C)O[Si](C)C
not listed: [3] | [4] | [10] | [13] | [15]
inactive: all other assays above

CC1(C)S[C@@H]2[C@H](NC(=O)COc3ccccc3)C(=O)N2[C@H]1C(=O)O
not listed: [2] | [4] | [5] | [6] | [13]
inactive: all other assays above
